Test results published in PubChem BioAssay (EPA / NIEHS).
Active and inactive are the calls of the source. Rule for the calls: active = hit-call score of the fitted dose curve at least 0.9, where 1 is the maximum; inactive = score below 0.9.

Columns and labels:
[1] = read-out: TIMP metallopeptidase inhibitor 2 (TIMP2), TIMP2 (gene 7077); test: BSK_KF3CT_TIMP2: BioMAP Diversity Plus: KF3CT Assay for TIMP metallopeptidase inhibitor 2 (TIMP2) Biomarker Activity (AID 2283071); conditions: primary human keratinocytes with fibroblasts; actives raise or lower the signal
Method in brief: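 Co-culture of human primary keratinocytes and foreskin fibroblasts, measured 24 h after chemical dosing. TIMP-2 quantified by ELISA and fitted in both directions relative to DMSO. Cytotoxicity checked in parallel cultures by SRB total-protein staining.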

[2] = read-out: Transforming growth factor beta 1 (TGFb1), TGFB1 (gene 7040); test: BSK_KF3CT_TGFb1: BioMAP Diversity Plus: KF3CT Assay for Transforming growth factor beta 1 (TGFb1) Biomarker Activity (AID 2283072); conditions: primary human keratinocytes with fibroblasts; actives raise or lower the signal
Method in brief: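 Human keratinocyte/foreskin fibroblast co-culture; TGF-b1 measured by ELISA 24 h after dosing, fitted bidirectionally versus DMSO. Cytotoxicity checked in parallel cultures by total protein (SRB staining, 560 nm).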

[3] = read-out: C-C motif chemokine 2 (Homo sapiens) (UniProt P13500); test: BSK_KF3CT_MCP1: BioMAP Diversity Plus: KF3CT Assay for Monocyte Chemoattractant Protein 1 (MCP1/CCL2) Biomarker Activity (AID 2283073); conditions: primary human keratinocytes with fibroblasts; actives raise or lower the signal
Method in brief: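 Human keratinocyte–foreskin fibroblast co-culture; MCP-1 measured by ELISA 24 h after dosing. Bidirectional fit vs DMSO; cytotoxicity tracked by SRB total protein in parallel cultures.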

[4] = read-out: Matrix Metallopeptidase 9 (MMP9), MMP9 (gene 4318); test: BSK_KF3CT_MMP9: BioMAP Diversity Plus: KF3CT Assay for Matrix Metallopeptidase 9 (MMP9) Biomarker Activity (AID 2283074); conditions: primary human keratinocytes with fibroblasts; actives raise or lower the signal;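 for AC50: MMP9 protein level quantified by ELISA in the co-culture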
Method in brief: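 Human keratinocyte and foreskin fibroblast co-culture exposed to chemicals for 24 h; MMP9 biomarker measured by ELISA, bidirectional fitting relative to DMSO; cytotoxicity tracked by SRB total protein staining in parallel cultures.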

CD40, CD40 (gene 958) [5] = test: BSK_LPS_CD40: BioMAP Diversity Plus: LPS Assay for CD40 Biomarker Activity (AID 2283076); conditions: primary human HUVEC with PBMC; actives raise or lower the signal
Method in brief: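 HUVEC plus PBMC co-culture stimulated with LPS; CD40 quantified by ELISA 24 h after compound dosing. Fitting was bidirectional relative to DMSO. SRB staining of parallel cultures flagged overt cytotoxicity.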

[6] = read-out: E-selectin (Homo sapiens) (UniProt P16581); test: BSK_LPS_Eselectin: BioMAP Diversity Plus: LPS Assay for Eselectin Biomarker Activity (AID 2283077); conditions: primary human HUVEC with PBMC; actives raise or lower the signal
Method in brief: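 Human umbilical vein endothelial cells co-cultured with PBMC under LPS stimulation; cell-surface E-selectin measured by ELISA 24 h after dosing. Change in either direction versus DMSO, with SRB total-protein staining in parallel cultures for cytotoxicity.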

[7] = read-out: Interleukin-8 (IL8), CXCL8 (gene 3576); test: BSK_LPS_IL8: BioMAP Diversity Plus: LPS Assay for Interleukin-8 (IL8) Biomarker Activity (AID 2283078); conditions: primary human HUVEC with PBMC; actives raise or lower the signal
Method in brief: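 Human umbilical vein endothelial cells co-cultured with PBMC, LPS-stimulated, exposed to compound for 24 h. IL-8 quantified by ELISA; fitted in both directions against DMSO, with SRB total-protein staining of parallel cultures for cytotoxicity.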

[8] = read-out: Interleukin-1 alpha (IL1a), IL1A (gene 3552); test: BSK_LPS_IL1a: BioMAP Diversity Plus: LPS Assay for Interleukin-1 alpha (IL1a) Biomarker Activity (AID 2283080); conditions: primary human HUVEC with PBMC; actives raise or lower the signal
Method in brief: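 Human umbilical vein endothelial cells co-cultured with PBMC and stimulated with LPS; IL-1a measured by ELISA 24 h after dosing. Bidirectional fitting against DMSO; cytotoxicity checked by SRB staining in parallel cultures.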

[9] = BSK_LPS_PGE2: BioMAP Diversity Plus: LPS Assay for Prostaglandin E2 (PGE2) Biomarker Activity (AID 2283082); conditions: primary human HUVEC with PBMC; actives raise or lower the signal;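 for AC50: secreted prostaglandin E2 measured by ELISA in LPS-stimulated co-culture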
Method in brief: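 HUVEC plus human PBMC co-culture stimulated with LPS; secreted PGE2 quantified by ELISA 24 h after chemical dosing. Activity fitted bidirectionally against DMSO baseline; parallel SRB staining (0.1% SRB after 10% TCA fixation, 560 nm) flags overt cytotoxicity.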

[10] = read-out: Tissue Factor, F3 (gene 2152); test: BSK_LPS_TissueFactor: BioMAP Diversity Plus: LPS Assay for Tissue Factor Biomarker Activity (AID 2283084); conditions: primary human HUVEC with PBMC; actives raise or lower the signal
Method in brief: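 Human umbilical vein endothelial cells co-cultured with PBMC were dosed with compound. Cell-surface CD142 was measured by ELISA 24 h later. Activity was fitted bidirectionally against DMSO, with SRB total-protein staining in parallel cultures for cytotoxicity.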

[11] = read-out: Tumor necrosis factor (Homo sapiens) (UniProt P01375); test: BSK_LPS_TNFa: BioMAP Diversity Plus: LPS Assay for Tumour Necrosis Factor alpha (TNFa) Biomarker Activity (AID 2283085); conditions: primary human HUVEC with PBMC; actives raise or lower the signal
Method in brief: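 Human umbilical vein endothelial cells co-cultured with PBMC and stimulated with LPS. TNFa was measured by ELISA 24 h after chemical dosing, fitted bidirectionally relative to DMSO.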

[12] = read-out: Vascular cell adhesion molecule 1 (VCAM1), VCAM1 (gene 7412); test: BSK_LPS_VCAM1: BioMAP Diversity Plus: LPS Assay for Vascular cell adhesion molecule 1 (VCAM1) Biomarker Activity (AID 2283086); conditions: primary human HUVEC with PBMC; actives raise or lower the signal
Method in brief: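 Human umbilical vein endothelial cells co-cultured with PBMC and stimulated with LPS; VCAM-1 measured by ELISA 24 h after dosing. Bidirectional curve fitting against DMSO baseline; cytotoxicity tracked in parallel by SRB total-protein staining.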

CD38, CD38 (gene 952) = test: BSK_SAg_CD38: BioMAP Diversity Plus: SAg Assay for CD38 Biomarker Activity (AID 2283087); conditions: primary human HUVEC with PBMC; actives raise or lower the signal
Method in brief: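 Human HUVEC plus PBMC co-culture stimulated with superantigen; CD38 measured by ELISA 24 h after chemical dosing. Fluorescence read-out, bidirectional fit against DMSO; cytotoxicity tracked in parallel by SRB and Alamar Blue.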

CD40, CD40 (gene 958) [13] = test: BSK_SAg_CD40: BioMAP Diversity Plus: SAg Assay for CD40 Biomarker Activity (AID 2283088); conditions: primary human HUVEC with PBMC; actives raise or lower the signal
Method in brief: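 HUVEC plus PBMC co-culture, superantigen-activated, with CD40 read by ELISA 24 h after dosing. Curves fitted in both directions against DMSO. Overt cytotoxicity checked by parallel SRB total-protein staining.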

CD69, CD69 (gene 969) = test: BSK_SAg_CD69: BioMAP Diversity Plus: SAg Assay for CD69 Biomarker Activity (AID 2283089); conditions: primary human HUVEC with PBMC; actives raise or lower the signal;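 for AC50: cell surface CD69 protein quantified by ELISA with fluorescence detection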
Method in brief: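 HUVEC co-cultured with PBMC were dosed with chemical, and CD69 was measured by ELISA with fluorescence read-out 24 h later. Bidirectional curve fitting used DMSO as negative control and activity baseline.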

[14] = read-out: Monocyte Chemoattractant Protein-1 (MCP1), CCL2 (gene 6347); test: BSK_SAg_MCP1: BioMAP Diversity Plus: SAg Assay for Monocyte Chemoattractant Protein-1 (MCP1) Biomarker Activity (AID 2283090); conditions: primary human HUVEC with PBMC; actives raise or lower the signal
Method in brief: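 MCP-1 levels in the endothelial–PBMC SAg co-culture were quantified by ELISA at 24 h post-dosing; both increases and decreases versus DMSO scored. Cytotoxicity monitored by SRB total protein in parallel cultures.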

[15] = read-out: urokinase plasminogen activator (uPA), PLAU (gene 5328); test: BSK_KF3CT_uPA: BioMAP Diversity Plus: KF3CT Assay for urokinase plasminogen activator (uPA) Biomarker Activity (AID 2283075); conditions: primary human keratinocytes with fibroblasts; actives raise or lower the signal
Method in brief: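 Primary human keratinocyte/foreskin fibroblast co-culture exposed to chemical; uPA measured by ELISA at 24 h. Bidirectional fit versus DMSO, with parallel SRB total-protein staining for cytotoxicity.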

[16] = BSK_LPS_SRB: Viability Assessment in the BioMAP Diversity Plus: LPS Assay (AID 2283079); conditions: primary human HUVEC with PBMC;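 note: total protein by sulforhodamine B absorbance as a cytotoxicity measure; measured one day after compound addition; fitted in both directions against DMSO so loss or gain of signal counts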
Method in brief: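 Co-culture of human umbilical vein endothelial cells and PBMC, read 24 h after dosing. Total protein by 0.1% SRB staining after 10% TCA fixation, absorbance at 560 nm; bidirectional fit against DMSO.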

[17] = read-out: Macrophage colony-stimulating factor (MCSF), CSF1 (gene 1435); test: BSK_LPS_MCSF: BioMAP Diversity Plus: LPS Assay for Macrophage colony-stimulating factor (MCSF) Biomarker Activity (AID 2283083); conditions: primary human HUVEC with PBMC; actives raise or lower the signal
Method in brief: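 HUVEC–PBMC co-culture, M-CSF measured by ELISA 24 h after chemical dosing. Fitted in both directions relative to DMSO as negative control; overt cytotoxicity assessed by SRB total-protein staining in parallel cultures.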

[18] = read-out: Monocyte Chemoattractant Protein-1 (MCP1), CCL2 (gene 6347); test: BSK_LPS_MCP1: BioMAP Diversity Plus: LPS Assay for Monocyte Chemoattractant Protein-1 (MCP1) Biomarker Activity (AID 2283081); conditions: primary human HUVEC with PBMC; actives raise or lower the signal;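 note: secreted MCP-1 protein quantified by ELISA in culture supernatant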
Method in brief: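 Human umbilical vein endothelial cells co-cultured with PBMC, LPS-stimulated; secreted MCP-1 measured by ELISA 24 h after compound addition. Bidirectional curve fitting against DMSO baseline; SRB total-protein staining in parallel cultures for cytotoxicity.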

Chain of E-selectin (Homo sapiens) (P16581 whole entry, looked up): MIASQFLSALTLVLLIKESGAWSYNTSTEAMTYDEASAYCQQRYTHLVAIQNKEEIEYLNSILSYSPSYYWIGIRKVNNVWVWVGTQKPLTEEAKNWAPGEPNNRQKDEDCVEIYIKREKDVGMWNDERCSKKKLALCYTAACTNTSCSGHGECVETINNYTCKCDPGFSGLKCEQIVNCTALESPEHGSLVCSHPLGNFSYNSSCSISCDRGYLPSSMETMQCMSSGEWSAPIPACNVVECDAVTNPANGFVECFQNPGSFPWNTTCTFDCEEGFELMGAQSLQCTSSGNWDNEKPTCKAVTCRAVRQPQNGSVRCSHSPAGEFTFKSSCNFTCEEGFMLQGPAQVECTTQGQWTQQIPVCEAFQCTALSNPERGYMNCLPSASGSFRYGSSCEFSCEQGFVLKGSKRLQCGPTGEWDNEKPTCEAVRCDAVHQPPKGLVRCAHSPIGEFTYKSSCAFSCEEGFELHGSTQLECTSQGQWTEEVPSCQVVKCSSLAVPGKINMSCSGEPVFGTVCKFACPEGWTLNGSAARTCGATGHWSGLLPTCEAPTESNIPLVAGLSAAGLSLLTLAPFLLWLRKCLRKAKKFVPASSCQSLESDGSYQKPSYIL
Chain of Tumor necrosis factor (Homo sapiens) (P01375 whole entry, looked up): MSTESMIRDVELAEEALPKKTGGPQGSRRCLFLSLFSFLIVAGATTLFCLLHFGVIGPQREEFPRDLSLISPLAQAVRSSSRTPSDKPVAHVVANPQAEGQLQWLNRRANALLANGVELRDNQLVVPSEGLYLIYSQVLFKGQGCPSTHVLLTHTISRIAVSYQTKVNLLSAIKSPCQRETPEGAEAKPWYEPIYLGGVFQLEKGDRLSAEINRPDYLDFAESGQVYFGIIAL

Cc1occc1C(=O)Nc1ccc(C(=O)N2CCC(F)(F)/C(=C\C(=O)N3CCC(N4CCCCC4)CC3)c3ccccc32)cc1
outcome [1]: inactive | outcome [2]: inactive | outcome [3]: inactive | outcome [4]: inactive | outcome (CD40, CD40 (gene 958) [5]): inactive | outcome [6]: inactive | outcome [7]: inactive | outcome [8]: inactive | outcome [9]: inactive | outcome [10]: inactive | outcome [11]: inactive | outcome [12]: inactive | outcome (CD38, CD38 (gene 952)): inactive | outcome (CD40, CD40 (gene 958) [13]): inactive | outcome (CD69, CD69 (gene 969)): inactive | outcome [14]: inactive

CCN(Cc1cccc(S(=O)(=O)O)c1)c1ccc(C(=C2C=CC(=[N+](CC)Cc3cccc(S(=O)(=O)O)c3)C=C2)c2ccccc2S(=O)(=O)[O-])cc1
outcome [1]: inactive | outcome [2]: inactive | outcome [3]: inactive | outcome [4]: inactive | outcome [15]: inactive | outcome (CD40, CD40 (gene 958) [5]): inactive | outcome [6]: inactive | outcome [7]: inactive | outcome [16]: inactive | outcome [8]: inactive | outcome [9]: inactive | outcome [17]: inactive | outcome [11]: inactive | outcome [12]: inactive | outcome (CD38, CD38 (gene 952)): inactive | outcome (CD40, CD40 (gene 958) [13]): inactive | outcome (CD69, CD69 (gene 969)): inactive | outcome [14]: inactive

COc1ccc2cc(S(=O)(=O)N[C@H](CC(=O)N[C@H](Cc3ccc(CN4[C@H](C)CCC[C@@H]4C)cc3)C(=O)N(C)C(C)C)c3ccc4c(c3)OCO4)ccc2c1
AC50 [1]: 27.6 µM (active) | outcome [2]: inactive | outcome [3]: inactive | AC50 [4]: 32.8 µM (active) | AC50 (CD40, CD40 (gene 958) [5]): 11.6 µM (active) | AC50 [6]: 31.3 µM (active) | AC50 [7]: 5.7 µM (active) | AC50 [16]: 15.5 µM (active) | AC50 [8]: 14.5 µM (active) | AC50 [18]: 23.1 µM (active) | AC50 [9]: 31.1 µM (active) | AC50 [17]: 19.1 µM (active) | AC50 [10]: 33.9 µM (active) | AC50 [11]: 33.6 µM (active) | AC50 [12]: 11.3 µM (active) | AC50 (CD40, CD40 (gene 958) [13]): 24 µM (active) | AC50 (CD69, CD69 (gene 969)): 24.5 µM (active) | AC50 [14]: 19.1 µM (active)
